Experimental data: PubChem BioAssay AID493012 (Sanford-Burnham Center for Chemical Genomics, 2011)
Among all 330,000 compounds or so, about 930 (0.28%) were called active. Many of the other results were omitted from the sample, so actives are more common in it than they were. Values without a mark were called inactive.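 How the source made its calls: active means inhibition of at least 40% at 20 µM, with no more than 30% in the related APOBEC3A deaminase screen; inactive means the rest.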

biological target: DNA dC->dU-editing enzyme APOBEC-3G (Homo sapiens) (UniProt Q9HC16); assay: APOBEC3G DNA deaminase inhibitors, primary screen, biochemical, fluorescence, single-stranded DNA substrate, uHTS (AID 493012); settings: recombinant A3G, ssDNA deamination FAM/TAMRA fluorescence; at 20 µM; active compounds read high;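 further: plate controls were DMSO wells with A3G for no effect and wells lacking A3G enzyme for full effect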
Sequence (Q9HC16 whole entry, looked up): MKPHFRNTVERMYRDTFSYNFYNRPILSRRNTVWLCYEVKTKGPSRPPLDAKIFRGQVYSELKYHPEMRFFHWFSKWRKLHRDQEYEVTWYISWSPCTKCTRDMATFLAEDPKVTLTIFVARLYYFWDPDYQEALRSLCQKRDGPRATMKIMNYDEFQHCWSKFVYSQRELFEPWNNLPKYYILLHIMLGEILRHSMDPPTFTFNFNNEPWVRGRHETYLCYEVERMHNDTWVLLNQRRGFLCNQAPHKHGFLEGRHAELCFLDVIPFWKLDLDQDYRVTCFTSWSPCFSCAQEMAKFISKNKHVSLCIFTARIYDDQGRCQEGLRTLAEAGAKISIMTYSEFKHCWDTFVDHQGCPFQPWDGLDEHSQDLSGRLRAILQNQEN

| SMILES | inhibition |
| --- | --- |
| Cn1c(O)c(C=NCCN2CCNCC2)c(=O)n(C)c1=O | -1.92% |
| COC(=O)N(c1ccc(OC)cc1)P1(=S)OCCC(C)O1 (stereo not given) | 69.7% (active) |
| CCN1CCN(Cc2cc(OC)c3c(c2)OCO3)CC1 | -5.01% |
| Cc1cccc(-n2c(O)c(/C=N/N3CCOCC3)c(=O)[nH]c2=S)c1 | -9.2% |
| CCCC[N+]1(C)C2CC(OC(=O)C(CO)c3ccccc3)CC1C1OC12 (stereo not given) | -0.137% |
